Screens deposited in PubChem by National Center for Advancing Translational Sciences (NCATS).
D1 antagonist – human D1 dopamine receptor antagonism; HEK293 TREx D1 cells, calcium flux, dopamine EC80; hits give low values; hit rate 3.2% among 360,000; AID 504652; P21728; activity change, negative = inhibition, % at 10 µM; in the data active = activity change below about -30%; also: % is scaled to controls: 0 for no effect and ±100 for the full control effect
Target sequence (P21728 whole entry, looked up): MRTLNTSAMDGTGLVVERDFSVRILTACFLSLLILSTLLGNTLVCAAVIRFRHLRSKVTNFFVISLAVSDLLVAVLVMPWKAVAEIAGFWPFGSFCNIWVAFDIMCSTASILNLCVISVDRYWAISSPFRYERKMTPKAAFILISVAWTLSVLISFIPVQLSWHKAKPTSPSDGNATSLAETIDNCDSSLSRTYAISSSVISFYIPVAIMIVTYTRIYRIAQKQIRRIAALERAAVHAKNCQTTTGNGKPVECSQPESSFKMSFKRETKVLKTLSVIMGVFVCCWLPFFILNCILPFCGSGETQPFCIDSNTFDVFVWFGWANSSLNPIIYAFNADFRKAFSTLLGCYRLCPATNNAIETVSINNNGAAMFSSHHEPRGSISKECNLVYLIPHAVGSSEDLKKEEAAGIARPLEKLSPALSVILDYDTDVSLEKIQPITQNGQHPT
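Allosteric or orthosteric antagonism assessed as attenuation of the calcium response to EC80 dopamine, added 180 s after compound, in induced HEK293 Trex D1 cells loaded with no-wash calcium dye.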
D1 potentiator – enhances dopamine response at the human D1 receptor; hit rate 0.036% among 360,000; HEK293 TREx D1 cells, calcium flux, dopamine EC20 potentiation; potentiation, % at 10 µM; P21728; AID 504651; in the data active = potentiation above about 30%; also: 0% is about no effect
D1 agonist – human D1 receptor agonism; HEK293 T-REx D1 cells, calcium flux, agonist mode; activation, % at 2 µM; hit rate 1% among 360,000; AID 504660; also: 0% is about no effect
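Inducible HEK293 T-REx D1 cells, force-coupled to calcium signalling, were plated at 4000 cells/well with tetracycline and held overnight at 30 C. After no-wash calcium dye loading, compound-evoked calcium rise over 180 s flagged agonists.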
TRHR PAM – TRH receptor (human) allosteric enhancement | enhancement, % at 2 µM | hit rate 0.66% among 360,000 | TRHR cells, fluo-8 calcium fluorescence, EC20 TRH enhancement | P34981; in the data active = enhancement above about 30%; also: 0% is about no effect
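Enhancer read-out: after compound pinning and an initial kinetic agonist-mode read, an EC20 of TRH (10 nM final) was injected and fluo-8 calcium signal (Ex 480/Em 530) followed at 1 s/cycle for 100 cycles in TRHR-expressing cells.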
TRHR ag – activates the human TRH receptor. P34981. TRHR cells, calcium flux fluo-8, FDSS agonist mode. activation, % at 2 µM. hit rate 0.18% among 360,000. AID 493084; also: 0% is about no effect
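Read-out: compound-evoked intracellular calcium rise in TRHR cells, fluo-8 dye, kinetic FDSS fluorescence at 1 s/cycle following a 10-cycle baseline. Cells cultured overnight before dye loading (30 min–1.5 h, RT).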
The depositor's hits bear a star. Only some compounds are listed: those with a hit (about 4.7% of all), similar ones and a draw of the others. Rule as the data show it, unless noted: active = activation above about 30%; inactive = the rest.

Nc1c(C(=O)Nc2ccc(Cl)cc2F)sc2nc(-c3cccs3)ccc12 was read as D1 antagonist -38*, D1 potentiator 0, D1 agonist 16, TRHR PAM 0 and TRHR ag 3.
CCOc1ccc(CCNC(=O)Cn2ncc3c(=O)oc4ccc(C)cc4c32)cc1 was read as D1 antagonist -10, D1 potentiator 0, D1 agonist 1, TRHR PAM -6 and TRHR ag -1.
`CC(NC(=O)c1cc2cc(F)ccc2[nH]1)c1ccccc1` (configuration not stated) gave D1 antagonist -55*, D1 potentiator -16, D1 agonist 17, TRHR PAM 25 and TRHR ag 1.
Screening O=S(=O)(NCC(c1cccnc1)N1CCN(c2ccc(F)cc2)CC1)c1ccc(F)cc1 (configuration not stated) returned D1 antagonist -23, D1 potentiator -6, D1 agonist -2, TRHR PAM -2 and TRHR ag 0.
C#CC[N+]1(CC#Cc2ccc(C#CC[N+]3(CC#C)CCOCC3)cc2)CCOCC1 was read as D1 antagonist -81*, D1 potentiator -4, D1 agonist 0, TRHR PAM 3 and TRHR ag 0.
For O=C(CSc1nnc(-c2ccncc2)n1-c1ccccc1)NCC1CCCO1 (configuration not stated) the results were D1 antagonist -51*, D1 potentiator -8, D1 agonist 3, TRHR PAM -6 and TRHR ag 0.
`N#CN1CCC(NS(=O)(=O)c2cccc(C(F)(F)F)c2)CC1` gave D1 antagonist 2, D1 potentiator 12, D1 agonist -1, TRHR PAM 1 and TRHR ag 0.
`Cc1ccc(-c2nc(CCNC(=O)C(=O)Nc3ccc(C)c(C)c3)cs2)cc1` gave D1 antagonist -22, D1 potentiator -3, D1 agonist 1, TRHR PAM 5 and TRHR ag 0.
For COc1ccc(/C=C2\SC(=S)N(c3cccnc3)C2=O)cc1 the results were D1 antagonist 8, D1 potentiator 3, D1 agonist 5, TRHR PAM -12 and TRHR ag 0.
`CC(C)(C)C(=O)c1sc2nc(-c3cccs3)cc(C(F)(F)F)c2c1N` gave D1 antagonist -5, D1 potentiator -1, D1 agonist 0, TRHR PAM 9 and TRHR ag 0.
Screening CCOCc1c(C(=O)Nc2ccc3nc(N4CCOCC4)sc3c2)oc2ccccc12 returned D1 antagonist -32*, D1 potentiator -8, D1 agonist 0, TRHR PAM -2 and TRHR ag 0.
`Cc1nc2sc(C(=O)Nc3ccc(F)cc3)c(N)c2c(-c2ccc(Br)cc2)c1C(=O)Nc1ccc(Cl)cc1` gave D1 antagonist -2, D1 potentiator -1, D1 agonist 18, TRHR PAM -3 and TRHR ag 0.
`COc1cccc(/C=N/N2CCOCC2)c1O` gave D1 antagonist 11, D1 potentiator -2, D1 agonist 2, TRHR PAM 0 and TRHR ag 0.
For COc1cccc(NC(=O)C2CCN(c3nc4ccccc4nc3C(F)(F)F)CC2)c1 the results were D1 antagonist 25, D1 potentiator 5, D1 agonist 3, TRHR PAM 9 and TRHR ag 1.
`CCn1cc(CN2CCc3c([nH]c4ccccc34)C2c2cccc(OC)c2)c(C)n1` (configuration not stated) gave D1 antagonist -35*, D1 potentiator -3, D1 agonist 24, TRHR PAM -2 and TRHR ag 0.
For O=C(COC(=O)C12CC3CC(CC(O)(C3)C1)C2)Nc1ccc(Cl)cc1F the results were D1 antagonist -4, D1 potentiator 2, D1 agonist 0, TRHR PAM -3 and TRHR ag -1.
`CC1=CC(C)(C)NC(=S)N1c1cc(C)cc(C)c1` gave D1 antagonist -51*, D1 potentiator 3, D1 agonist -3, TRHR PAM 0 and TRHR ag 0.
Nc1nc2ccccc2cc1-c1cccs1 was read as D1 antagonist -60*, D1 potentiator -25, D1 agonist 14, TRHR PAM 0 and TRHR ag -1.
For COc1ccc(-n2ncc(C(=O)NCc3ccc4c(c3)OCO4)c2C2CCN(C(=O)OC(C)(C)C)CC2)cc1 the results were D1 antagonist 12, D1 potentiator 2, D1 agonist 8, TRHR PAM 2 and TRHR ag 1.
For CCc1ccc(NC(=O)CSC2=Nc3ccccc3C3=NC(CCC(=O)NCc4cccs4)C(=O)N23)cc1 (configuration not stated) the results were D1 antagonist -12, D1 potentiator 2, D1 agonist 3, TRHR PAM -2 and TRHR ag 0.
Screening CCS(=O)(=O)N1CC(=O)N(c2cccc(Cl)c2)C(C)(C(=O)NC2CCCCCC2)C1 (configuration not stated) returned D1 antagonist 6, D1 potentiator 0, D1 agonist 0, TRHR PAM 1 and TRHR ag -1.
For O=C1CSc2ccc(S(=O)(=O)NCc3ccc(F)cc3)cc2N1 the results were D1 antagonist -1, D1 potentiator -8, D1 agonist 5, TRHR PAM 3 and TRHR ag 0.
For Cc1ccc(NC(=O)/C(C#N)=C/c2ccc(C)s2)c(C)c1 the results were D1 antagonist 4, D1 potentiator -2, D1 agonist 43*, TRHR PAM -5 and TRHR ag 0.
For Cc1cc(Cl)c(S(=O)(=O)N/N=C/c2ccc3c(c2)OCO3)c(Cl)c1 the results were D1 antagonist 0, D1 potentiator -6, D1 agonist 3, TRHR PAM 4 and TRHR ag 0.
Screening CCc1cc2c(cc3c(=O)n(CC(=O)NCc4cc(Br)ccc4OC)ncn32)s1 returned D1 antagonist 5, D1 potentiator -5, D1 agonist 3, TRHR PAM 3 and TRHR ag 0.
CCc1cc2c(=O)n(Cc3ccco3)c(SCC(=O)N(C)C3CCS(=O)(=O)C3)nc2s1 (configuration not stated) was read as D1 antagonist -36*, D1 potentiator -7, D1 agonist 0, TRHR PAM -1 and TRHR ag -1.
`Cc1noc(/C=C/c2ccco2)c1S(=O)(=O)N1CCC(C(=O)Nc2ccc(F)c(Cl)c2)CC1` gave D1 antagonist -48*, D1 potentiator 4, D1 agonist 10, TRHR PAM 4 and TRHR ag -1.
For CC(C)NC(=O)Cn1c(=O)cnc2ccccc21 the results were D1 antagonist -55*, D1 potentiator -5, D1 agonist 4, TRHR PAM -1 and TRHR ag 0.
